One test concerns the target Albumin (Bos taurus) (UniProt P02769). The test is described as follows: bovine serum albumin binders on microarray, profiling panel, artefact control for SMM control protein annotation, biochemical, small-molecule microarray, Alexa647 label, 635/667 nm fluorescence (AID 1118).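 Note: score merges 667 nm emission intensity and signal-to-noise per printed compound spot.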 Conditions: BSA-A647 binding, fluorescence 635 nm, higher = more signal.
Test [1] in a line: small-molecule microarray binders of probe aXIP, primary screen, biochemical, NeuroSMM set, 635/667 nm fluorescence (AID 1119).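 Note: probe is the protein aXip251-270 applied at 1 µg/mL to compound-printed slides; binding of probe to printed compounds measured as 667 nm fluorescence plus signal to noise.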 The following applies: higher = more signal, called active from +8 up or from −8 down.
Test [2] is described as follows: small-molecule binders of probe aNOTCH3, primary screen, biochemical, small-molecule microarray, 635/667 nm fluorescence (AID 1120).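 Note: probe is a biotin-tagged antibody raised against NOTCH3 rather than NOTCH3 protein; score merges spot fluorescence near 667 nm with spot signal to noise.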 The following applies: higher = more signal.
A short description of test [3]: small-molecule binders of probe aNOTCH2, primary screen, biochemical, small-molecule microarray, 635/667 nm fluorescence (AID 1121).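 Note: score merges feature fluorescence read at 667 nm with its signal to noise.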 Conditions: higher = more signal.
Test [4] concerns the target Carbonic anhydrase 2 (Homo sapiens) (UniProt P00918). Put plainly: CAII small-molecule binders, profiling panel, biochemical, small-molecule microarray, Alexa647-labelled CAII (AID 1122). Conditions: CAII-A647 binding fluorescence, higher = more signal.
A short description of test [5]: COS7 lysate on small-molecule microarray, probe aHis, 635 nm (AID 1123).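 Note: z-score combines 667nm fluorescence intensity with signal-to-noise per printed compound spot.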 The following applies: COS7 cell lysate, fluorescence, higher = more signal.
A short description of test [6]: compound binding in COS7 lysate, probe aLAP1, primary screen, cell lysate, small-molecule microarray (AID 1124).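 Note: lysate comes from COS7 cells expressing LAP1 and is applied at 0.3 µg/mL; score merges spot fluorescence near 667 nm with signal-to-noise over triplicate slides.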 The following applies: probe aLAP1, fluorescence, higher = more signal.
The next test deals with Sam68 (KHDRBS1). Put plainly: Sam68 small-molecule binders, primary screen, biochemical, small-molecule microarray, 635 nm fluorescence (AID 1125).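 Note: score merges 667 nm channel intensity with signal to noise over triplicate slides.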 Conditions: small-molecule microarray binding, higher = more signal.
Test [7] has as its system Chordin-like protein 2 (CHRDL2). Put plainly: CHRDL2 small-molecule binders, primary screen, biochemical, small-molecule microarray, 635 nm fluorescence (AID 1126).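 Note: printed compound slides probed with Chrdl2 protein at 4 µg/mL for 1 h at 4 C; score merges 667 nm emission intensity with signal to noise over three replicate slides.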 Conditions: small-molecule microarray binding, fluorescence 635 nm; higher = more signal.
Test [8] has as its target Concanavalin-A (Canavalia ensiformis) (UniProt P02866). Put plainly: ConA small-molecule binders, primary screen, artefact control for SMM control protein annotation, biochemical, small-molecule microarray, Alexa647 label, 635 nm (AID 1127).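 Note: z combines 667 nm emission intensity with signal-to-noise across three replicate slides.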 Conditions: ConA-A647 binding fluorescence, higher = more signal.
Test [9] can be described thus: anti-His antibody binders, primary screen, artefact control for SMM control protein annotation, biochemical, small-molecule microarray, 635 nm fluorescence (AID 1128).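 Note: score merges feature fluorescence with signal-to-noise for each printed compound spot.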 The following applies: anti-His Alexa647 antibody binding, higher = more signal.
Test [10] has as its system Human papillomavirus type 1a E7 protein (residues 1-88). The test is described as follows: HPV1a E7 small-molecule binders, primary screen, biochemical, small-molecule microarray, residues 1-88, 635 nm (AID 1129). The following applies: small-molecule microarray binding, fluorescence 635 nm; higher = more signal.
The target in test [11] is Focal adhesion kinase 1 (Homo sapiens) (UniProt Q05397). The test is described as follows: small-molecule microarray binders of FAK, primary screen, biochemical, 635/667 nm fluorescence, BSA, DTT (AID 1130).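 Note: composite of spot emission at 667 nm and signal to noise over triplicate slides.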 The following applies: PTK2 binding, 635 nm fluorescence, higher = more signal.
Focal adhesion kinase 1 (Homo sapiens), sequence (Q05397 whole entry, looked up): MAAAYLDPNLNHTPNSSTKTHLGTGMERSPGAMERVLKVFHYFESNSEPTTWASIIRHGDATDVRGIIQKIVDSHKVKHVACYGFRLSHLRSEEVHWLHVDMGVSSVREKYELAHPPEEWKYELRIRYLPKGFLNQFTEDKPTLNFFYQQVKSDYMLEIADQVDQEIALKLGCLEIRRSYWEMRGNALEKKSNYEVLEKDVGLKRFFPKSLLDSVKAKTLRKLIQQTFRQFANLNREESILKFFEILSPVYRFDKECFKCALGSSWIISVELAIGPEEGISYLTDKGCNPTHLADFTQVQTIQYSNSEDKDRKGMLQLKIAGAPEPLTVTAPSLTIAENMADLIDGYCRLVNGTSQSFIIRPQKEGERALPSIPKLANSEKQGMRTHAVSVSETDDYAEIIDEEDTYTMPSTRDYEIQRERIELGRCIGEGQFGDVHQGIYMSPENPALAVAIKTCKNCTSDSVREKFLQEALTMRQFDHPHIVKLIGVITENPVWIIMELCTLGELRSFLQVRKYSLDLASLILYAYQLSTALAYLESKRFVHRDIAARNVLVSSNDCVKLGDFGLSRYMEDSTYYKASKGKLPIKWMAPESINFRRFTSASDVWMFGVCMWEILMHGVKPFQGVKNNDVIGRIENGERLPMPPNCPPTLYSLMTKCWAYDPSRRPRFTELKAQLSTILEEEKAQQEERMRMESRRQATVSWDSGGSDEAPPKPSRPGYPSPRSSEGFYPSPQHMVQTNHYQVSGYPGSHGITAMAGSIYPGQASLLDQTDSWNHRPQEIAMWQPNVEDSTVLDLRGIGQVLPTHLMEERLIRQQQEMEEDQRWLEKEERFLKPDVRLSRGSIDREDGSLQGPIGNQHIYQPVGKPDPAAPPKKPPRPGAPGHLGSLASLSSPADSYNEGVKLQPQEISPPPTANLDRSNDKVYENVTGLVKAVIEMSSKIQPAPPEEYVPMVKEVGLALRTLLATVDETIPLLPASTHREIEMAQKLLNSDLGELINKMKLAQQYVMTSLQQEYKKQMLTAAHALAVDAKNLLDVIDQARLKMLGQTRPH
Test [12] deals with Fibrinogen (Alexa647-labelled). Put plainly: fibrinogen binders on compound microarrays, profiling panel, artefact control for SMM control-protein annotation, biochemical, small-molecule microarray, 635/667 nm fluorescence (AID 1131).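 Note: z-score merges 667 nm fluorescence with per-spot signal-to-noise over triplicate slides.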 The following applies: fibrinogen-A647 binding fluorescence, higher = more signal.
In test [13] the target is Follistatin (Homo sapiens) (UniProt P19883). Put plainly: follistatin binders on small-molecule microarrays, primary screen, biochemical, small-molecule microarray, 635/667 nm fluorescence (AID 1132). Conditions: FST binding, 635 nm fluorescence, higher = more signal.
Follistatin (Homo sapiens), sequence (P19883 whole entry, looked up): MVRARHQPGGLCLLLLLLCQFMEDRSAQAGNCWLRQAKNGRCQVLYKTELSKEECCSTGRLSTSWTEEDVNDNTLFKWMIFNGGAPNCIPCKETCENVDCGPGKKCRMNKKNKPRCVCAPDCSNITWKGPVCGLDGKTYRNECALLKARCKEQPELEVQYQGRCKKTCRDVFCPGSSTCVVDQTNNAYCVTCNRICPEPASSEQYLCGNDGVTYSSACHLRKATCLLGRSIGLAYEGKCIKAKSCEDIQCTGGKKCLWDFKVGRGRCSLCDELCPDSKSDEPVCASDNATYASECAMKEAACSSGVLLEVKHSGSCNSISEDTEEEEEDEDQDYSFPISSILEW
In test [14] the target is Fibroblast growth factor 2 (Homo sapiens) (UniProt P09038). Put plainly: FGF2 binders on small-molecule microarrays, primary screen, biochemical, small-molecule microarray, 635/667 nm fluorescence (AID 1133). Conditions: small-molecule microarray binding, FGF2, fluorescence 635/667; higher = more signal.
Fibroblast growth factor 2 (Homo sapiens), sequence (P09038 whole entry, looked up): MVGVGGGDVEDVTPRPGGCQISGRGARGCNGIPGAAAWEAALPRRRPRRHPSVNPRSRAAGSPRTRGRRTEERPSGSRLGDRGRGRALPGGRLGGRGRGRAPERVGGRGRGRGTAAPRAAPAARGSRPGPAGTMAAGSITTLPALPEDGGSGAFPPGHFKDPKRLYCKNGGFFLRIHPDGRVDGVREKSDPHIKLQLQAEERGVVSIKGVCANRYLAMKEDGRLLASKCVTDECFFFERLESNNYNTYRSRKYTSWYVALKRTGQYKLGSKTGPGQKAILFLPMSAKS
Test [15] is described as follows: mitochondrial membrane potential change in A549 cells, profiling panel, cell-based, JC-1 fluorescence, basal, 24 h, 100 nL (AID 1138).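 Note: A549 lung adenocarcinoma cells under basal conditions with no added stimulus; test concentration not given here.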 Conditions: higher = more signal.
The subject of the next test is Lefty1. The test is described as follows: Lefty1 binders on small-molecule microarrays, primary screen, biochemical, small-molecule microarray, 635/667 nm fluorescence (AID 1139). The following applies: small-molecule microarray binding, fluorescence 635/667; higher = more signal.
Test [16] relates to wheat germ agglutinin (Triticum aestivum), Alexa647-labelled. Put plainly: wheat germ agglutinin binders on compound microarrays, profiling panel, artefact control for SMM control-protein annotation, biochemical, small-molecule microarray, 635/667 nm fluorescence (AID 1140).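 Note: score merges 667 nm feature emission with signal to noise over triplicate slides.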 The following applies: WGA-A647 binding, 635 nm fluorescence, higher = more signal.
Test [17] deals with Luciferin 4-monooxygenase (Photinus pyralis) (UniProt P08659). Put plainly: firefly luciferase enzyme inhibitors, primary screen, biochemical, luminescence, purified enzyme, 2006 set (AID 1141).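 Note: cell-free assay with purified firefly luciferase at 100 ng per well in PBS; test concentration not given here.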 Conditions: SteadyGlo luminescence, 30 min, higher = more signal, called active from +8 up or from −8 down.
Luciferin 4-monooxygenase (Photinus pyralis), sequence (P08659 whole entry, looked up): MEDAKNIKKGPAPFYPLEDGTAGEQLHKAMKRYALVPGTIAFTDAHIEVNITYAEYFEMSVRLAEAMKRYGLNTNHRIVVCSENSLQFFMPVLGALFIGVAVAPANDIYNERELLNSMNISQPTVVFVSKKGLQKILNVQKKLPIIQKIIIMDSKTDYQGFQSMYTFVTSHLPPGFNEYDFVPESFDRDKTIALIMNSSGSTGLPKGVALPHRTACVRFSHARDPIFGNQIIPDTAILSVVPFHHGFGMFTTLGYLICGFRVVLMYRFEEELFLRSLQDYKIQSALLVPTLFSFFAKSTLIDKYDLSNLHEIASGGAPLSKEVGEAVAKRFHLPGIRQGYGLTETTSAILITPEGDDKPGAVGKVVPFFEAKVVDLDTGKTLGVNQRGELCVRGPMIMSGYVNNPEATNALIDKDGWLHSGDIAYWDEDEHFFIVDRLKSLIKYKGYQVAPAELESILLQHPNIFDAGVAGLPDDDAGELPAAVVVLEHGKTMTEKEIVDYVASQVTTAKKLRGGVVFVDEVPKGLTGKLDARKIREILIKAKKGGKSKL

Our source for the composite z-score, composite Z-score and z-score values is PubChem BioAssay.

Activity calls are given as the source filed them.

Albumin (Bos taurus), sequence (P02769 whole entry, looked up): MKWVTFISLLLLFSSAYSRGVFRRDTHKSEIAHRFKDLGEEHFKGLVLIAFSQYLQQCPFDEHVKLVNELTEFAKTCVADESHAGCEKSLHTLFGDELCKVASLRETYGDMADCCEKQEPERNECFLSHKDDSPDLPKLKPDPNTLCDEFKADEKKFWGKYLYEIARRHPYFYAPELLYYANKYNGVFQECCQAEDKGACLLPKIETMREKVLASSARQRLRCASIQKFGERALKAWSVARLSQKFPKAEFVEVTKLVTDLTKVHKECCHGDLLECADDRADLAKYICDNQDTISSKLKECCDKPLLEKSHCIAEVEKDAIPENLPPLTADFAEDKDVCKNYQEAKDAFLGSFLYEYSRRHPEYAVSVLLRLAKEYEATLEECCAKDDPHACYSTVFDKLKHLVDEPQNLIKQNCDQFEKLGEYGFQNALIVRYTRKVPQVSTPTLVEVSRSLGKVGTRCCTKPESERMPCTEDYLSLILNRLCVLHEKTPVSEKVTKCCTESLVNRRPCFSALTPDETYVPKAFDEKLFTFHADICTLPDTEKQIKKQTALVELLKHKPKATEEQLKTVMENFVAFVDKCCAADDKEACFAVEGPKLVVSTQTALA
Concanavalin-A (Canavalia ensiformis), sequence (P02866 whole entry, looked up): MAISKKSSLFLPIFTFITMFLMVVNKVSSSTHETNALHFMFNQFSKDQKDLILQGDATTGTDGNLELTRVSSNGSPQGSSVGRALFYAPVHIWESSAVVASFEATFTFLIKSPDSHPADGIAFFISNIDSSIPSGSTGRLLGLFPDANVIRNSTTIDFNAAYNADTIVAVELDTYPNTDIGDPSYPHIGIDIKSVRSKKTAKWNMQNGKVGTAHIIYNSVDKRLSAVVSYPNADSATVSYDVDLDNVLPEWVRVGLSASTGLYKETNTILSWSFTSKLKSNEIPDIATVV

Consider `CCOC(=O)[C@H](CC(C)C)NC(=O)CCC1CC(OC(=O)NCc2ccc3c(c2)OCO3)CC2(CCCC(COC(=O)NCc3ccccc3)O2)O1` (stereo not given in full), for which the composite z-score with Albumin (Bos taurus) is 0.646; in test [2], -0.226; in test [3] it was -0.146; in test [4], 0.198; in test [5], 1.25; in test [6], -0.118. Besides, the composite z-score in the test with Sam68 (KHDRBS1) amounted to 1.19; in test [7] it was 0.161; in test [8] it was 1.01; in test [9], 0.333; in test [10], 0.946; in test [11], 0.0786. Besides, the composite z-score in test [12] turned out to be 0.926; in [13], 0.659; in [14], 0.495; with Lefty1, 1.03; in test [16], 0.786. The composite Z-score in test [1] is 1.09 (inactive). For the same molecule, the figures for the z-score in test [15] and in test [17] were -0.0369 and 0.976 (inactive), respectively.

Consider `CC(CCN1CCCCc2nc(C)c(C)cc21)=NO[C@H](C)c1cn([C@@H]2COC[C@H]2O)nn1`, for which the composite z-score in the test with Albumin (Bos taurus) worked out at 0.43; in test [2] it was 0.156; in test [3], 0.0097; in test [4] it was 0.616; in [5], 0.298; in test [6] it was 0.0986. For the same molecule, the composite z-score with Sam68 (KHDRBS1) was 1.2; in test [7], 1.49; in test [8], 0.685; in [9] it was 0.968; in test [10], 0.12; in test [11], 0.422. The composite z-score in test [12] was 0.41; in [13] it was 1.26; in test [14], 1.33; in the test on Lefty1, 1.38; in test [16] it was -0.0522. Further, the composite Z-score in test [1] was -1.61 (inactive). Besides, the values for the z-score in test [15] and in test [17] were -0.624 and 1.05 (inactive), respectively.

For `COC(=O)[C@H](CCSC)NC(=O)CC=C[C@@H](C)CO`, the composite z-score with Albumin (Bos taurus) was -0.245; in [2] it was -0.0651; in [3], -0.143; in test [4], 0.0952; in test [5], 1.42; in test [6], -0.226. Further, the composite z-score amounted to 1.29 with Sam68 (KHDRBS1); 1.5 in test [7]; 0.483 in [8]; 0.293 in test [9]; 0.127 in test [10]; 0.0533 in test [11]. Further, the composite z-score in test [12] is -0.922; in test [13], 1.1; in test [14], 1.73; in the test on Lefty1, 1.6; in [16], -0.701. In addition, the composite Z-score in test [1] is -0.131 (inactive). Moreover, the results for the z-score in test [15] and in test [17] were -1.08 and -0.08 (inactive), respectively.

For the molecule `CCc1cc2c(nc1CC)CCN(CCC(C)=NOC[C@@H](C)[C@H](OCc1ccccc1)C(C)C)C2`, the composite z-score with Albumin (Bos taurus) was 0.742; in test [2], -0.443; in test [3], -0.135; in [4], -0.25; in [5] it was -0.171; in test [6], -0.383. In addition, the composite z-score in the test on Sam68 (KHDRBS1) is -0.16; in [7], -1.05; in test [8], -1.12; in test [9], 2.64; in test [10], -0.684; in test [11], -0.846. The composite z-score in test [12] is -1.69; in [13] it was -0.862; in test [14], -1.39; in the test with Lefty1 it was -0.465; in [16], -0.323. In addition, in test [1], the composite Z-score was 0.551 (inactive). Besides, the z-score is 0.874 in [15] and -1.77 (inactive) in [17].

With `CCN1C(=O)[C@H]2[C@@H]3C(=CC[C@H]2C1=O)C(=O)[C@H]1O[C@H]1[C@H]3O`, the composite z-score with Albumin (Bos taurus) was -0.458; in [2], -0.0258; in [3], -0.0531; in test [4], -0.156; in test [5], 0.141; in test [6], 0.426. Also, the composite z-score in the test on Sam68 (KHDRBS1) is 0.657; in test [7], 1.21; in test [8] it was 0.725; in test [9] it was 1.21; in [10], 0.491; in [11], -0.204. The composite z-score in test [12] came out at 0.185; in test [13], 1.21; in test [14], 1.42; in the test on Lefty1, 1.39; in test [16], 0.207. In addition, the composite Z-score in [1] was -0.192 (inactive). In addition, the z-score was -0.923 in test [15] and -0.415 (inactive) in test [17].

In the case of `CCOC(=O)[C@H](Cc1ccccc1)NC(=O)CCC1CC(OC(=O)NCc2ccc3c(c2)OCO3)CC2(CCCC(COC(=O)NCCc3ccc(Cl)cc3)O2)O1` (stereo not given in full), the composite z-score in the test with Albumin (Bos taurus) is 0.581; in [2], 0.0591; in test [3] it was -0.125; in [4], 0.151; in [5] it was 0.454; in test [6] it was 0.0158. Further, the composite z-score in the test with Sam68 (KHDRBS1) is 1.3; in [7] it was 0.43; in [8], 0.814; in [9], 0.0231; in test [10], 0.908; in [11] it was 0.762. The composite z-score in test [12] stood at 0.755; in [13], 0.749; in test [14], 0.303; in the test on Lefty1 it was 1.03; in test [16], 0.335. For the same molecule, the composite Z-score in [1] was 0.264 (inactive). Also, the z-score in test [15] was 0.05; in test [17] it was -0.144 (inactive).
